Among the data in PubChem BioAssay (EPA / NIEHS) are outcome and AC50 values, retold here.

The target of experiment [1] is rat Mineralocorticoid Receptor (MR), Nr3c2 (gene 25672) (UniProt P22199). The experiment can be described thus: NVS_NR_rMR: NovaScreen (NVS) Nuclear Receptor Binding Assay for rat Mineralocorticoid Receptor (MR) (AID 2283355). In short, it runs like this: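 Adrenalectomized rat brain supernatant was dosed with test chemical, then radioligand binding was measured by scintillation counting at 24 h. Initial testing ran in duplicate at 25 uM, followed by concentration series for actives.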
Sequence of rat Mineralocorticoid Receptor (MR), Nr3c2 (gene 25672) (P22199 whole entry, looked up): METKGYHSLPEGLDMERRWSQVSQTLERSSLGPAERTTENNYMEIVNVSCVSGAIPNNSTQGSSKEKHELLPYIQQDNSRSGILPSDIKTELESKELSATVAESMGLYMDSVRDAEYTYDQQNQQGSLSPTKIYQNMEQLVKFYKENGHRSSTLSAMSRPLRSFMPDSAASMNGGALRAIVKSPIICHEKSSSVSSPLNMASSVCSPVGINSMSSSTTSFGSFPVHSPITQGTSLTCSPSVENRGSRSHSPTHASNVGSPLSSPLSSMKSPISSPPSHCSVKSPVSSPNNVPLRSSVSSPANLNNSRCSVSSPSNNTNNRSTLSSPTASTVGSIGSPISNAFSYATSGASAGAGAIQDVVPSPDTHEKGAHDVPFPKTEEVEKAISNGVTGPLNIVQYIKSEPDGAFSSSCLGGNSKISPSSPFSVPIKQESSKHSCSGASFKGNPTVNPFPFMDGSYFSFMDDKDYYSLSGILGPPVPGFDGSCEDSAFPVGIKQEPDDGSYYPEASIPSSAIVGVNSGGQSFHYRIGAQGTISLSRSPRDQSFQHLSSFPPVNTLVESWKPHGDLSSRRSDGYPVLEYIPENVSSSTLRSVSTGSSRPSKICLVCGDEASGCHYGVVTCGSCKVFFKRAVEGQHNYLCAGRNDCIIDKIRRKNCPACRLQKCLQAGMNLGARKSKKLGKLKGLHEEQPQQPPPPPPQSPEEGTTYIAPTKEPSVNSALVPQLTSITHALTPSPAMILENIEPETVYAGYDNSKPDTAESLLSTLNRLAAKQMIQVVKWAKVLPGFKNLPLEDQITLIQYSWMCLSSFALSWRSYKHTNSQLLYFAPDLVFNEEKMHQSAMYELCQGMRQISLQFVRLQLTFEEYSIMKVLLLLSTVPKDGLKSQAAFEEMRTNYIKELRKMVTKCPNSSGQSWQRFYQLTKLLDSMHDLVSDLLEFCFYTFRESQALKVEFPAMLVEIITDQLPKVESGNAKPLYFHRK

The target in experiment [2] is Estrogen receptor (Homo sapiens) (UniProt P03372). Description: OT_ER_ERaERa_0480: Odyssey Thera (OT) 8-hour HEK293T Protein-Complementation Assay for Estrogen Receptor-alpha/-alpha Homodimer (AID 2283351).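 Also: rise in fluorescence from reassembled reporter fragments on ERα LBD homodimer in nucleus or whole cell.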 In short, it runs like this:
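HEK293T cells stably expressing the human ERα ligand-binding domain (aa 310-547) as a homodimer PCA were dosed with compound for 8 h. Gain of fluorescence intensity versus DMSO vehicle was read by laser scanning cytometry.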

In experiment [3] the target is T1, Estrogen receptor (Homo sapiens) + Estrogen receptor beta (Homo sapiens) (UniProt P03372+Q92731). Description: OT_ER_ERaERb_0480: Odyssey Thera (OT) 8-hour HEK293T Protein-Complementation Assay for Estrogen Receptor-alpha/-beta Heterodimer (AID 2283352). The method in brief: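 Compound added to HEK293T cells carrying split-reporter-tagged ER-alpha and ER-beta LBDs, incubated 8 hours, then imaged by laser scanning cytometer. Signal rise in nucleus, or nucleus and cytoplasm, over vehicle was fitted in the positive direction.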
T1 sequence (P03372 whole entry, looked up): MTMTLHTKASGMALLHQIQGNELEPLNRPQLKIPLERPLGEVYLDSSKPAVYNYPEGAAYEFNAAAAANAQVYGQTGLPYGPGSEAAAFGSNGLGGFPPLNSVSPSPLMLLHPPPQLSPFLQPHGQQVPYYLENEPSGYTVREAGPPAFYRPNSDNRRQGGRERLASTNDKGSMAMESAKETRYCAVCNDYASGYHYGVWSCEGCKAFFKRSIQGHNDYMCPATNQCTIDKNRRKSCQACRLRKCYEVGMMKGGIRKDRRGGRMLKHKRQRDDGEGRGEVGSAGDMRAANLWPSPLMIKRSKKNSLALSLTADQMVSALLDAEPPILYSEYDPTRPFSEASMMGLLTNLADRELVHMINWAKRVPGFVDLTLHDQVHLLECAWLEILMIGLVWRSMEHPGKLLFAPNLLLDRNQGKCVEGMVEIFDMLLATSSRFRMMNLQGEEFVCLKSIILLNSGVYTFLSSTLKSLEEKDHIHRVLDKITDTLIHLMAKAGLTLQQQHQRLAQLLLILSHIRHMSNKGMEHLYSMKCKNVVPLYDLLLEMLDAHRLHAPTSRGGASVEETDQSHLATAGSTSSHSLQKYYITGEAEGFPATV
T1 sequence (Q92731 whole entry, looked up): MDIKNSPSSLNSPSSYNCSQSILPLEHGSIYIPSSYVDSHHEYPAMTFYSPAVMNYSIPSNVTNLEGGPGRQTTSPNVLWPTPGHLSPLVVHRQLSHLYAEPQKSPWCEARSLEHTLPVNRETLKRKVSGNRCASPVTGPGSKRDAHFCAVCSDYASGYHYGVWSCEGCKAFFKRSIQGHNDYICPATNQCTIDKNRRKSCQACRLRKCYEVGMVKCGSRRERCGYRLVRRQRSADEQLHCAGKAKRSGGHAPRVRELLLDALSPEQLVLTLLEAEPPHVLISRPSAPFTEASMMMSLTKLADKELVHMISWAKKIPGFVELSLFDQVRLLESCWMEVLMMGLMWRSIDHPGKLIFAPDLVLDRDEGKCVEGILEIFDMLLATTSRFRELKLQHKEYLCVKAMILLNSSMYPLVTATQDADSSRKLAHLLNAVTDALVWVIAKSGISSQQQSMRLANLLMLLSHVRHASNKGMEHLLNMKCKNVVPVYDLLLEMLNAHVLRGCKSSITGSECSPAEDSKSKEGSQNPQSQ

The target of experiment [4] is T1, Estrogen receptor (Homo sapiens) + Estrogen receptor beta (Homo sapiens). Description: OT_ER_ERaERb_1440: Odyssey Thera (OT) 24-hour HEK293T Protein-Complementation Assay for Estrogen Receptor-alpha/-beta Homodimer (AID 2283356).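 Also: heteromer of ER alpha and ER beta binding domains; hits raise reporter fluorescence and both agonists and antagonists give an increase.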 In short, it runs like this: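 Stable HEK293T PCA line, ERα LBD 310-547 + ERβ LBD 263-489 fused to reporter fragments; 24 h treatment; fluorescence read by laser scanning cytometry; positive fitting direction relative to DMSO.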

Experiment [5] concerns the target Estrogen receptor (Homo sapiens) (UniProt P03372). The experiment can be described thus: OT_ER_ERaERa_1440: Odyssey Thera (OT) 24-hour HEK293T Protein-Complementation Assay for Estrogen Receptor-alpha/-alpha Homodimer (AID 2283349).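 Also: hits raise fluorescence above DMSO for agonists and antagonists alike.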 The method in brief: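 Protein-fragment complementation between two human ERα ligand-binding domains (aa 310-547) in stably transfected HEK293T cells was monitored after 24 h treatment, using fluorescence intensity relative to vehicle controls.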

The target of experiment [6] is Androgen Receptor/SRC-1 Co-activator, AR (gene 367) (UniProt P10275). The experiment can be described thus: OT_AR_ARSRC1_0960: Odyssey Thera (OT) 16-hour HEK293T Protein-Complementation Assay for Androgen Receptor/SRC-1 Co-activator (AID 2283353).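 Also: actives raise the signal above DMSO so potency reflects increased AR and SRC-1 complex.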 In short, it runs like this:
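HEK293T cells stably expressing AR and SRC-1 fused to split Venus YFP fragments via (Gly4Ser)2 linkers were dosed for 16 h. Nuclear/cytoplasmic fluorescence ratio at 488 nm, ≥400 cells per image, fitted for gain of signal versus DMSO.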

The target is the same in experiment [7]. The experiment can be described thus: OT_AR_ARSRC1_0480: Odyssey Thera (OT) 8-hour HEK293T Protein-Complementation Assay for Androgen Receptor/SRC-1 Co-activator (AID 2283354).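 Also: hits raise the complementation signal above DMSO so AC50 marks enhancers.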 In short, it runs like this: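 Measures AR/SRC-1 binding by Venus YFP fragment complementation in HEK293T stable lines at 8 h post-dose. Imaging quantifies the 488nm nucleus/cytoplasm ratio in ≥400 cells; DMSO defines baseline.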

Experiment [8] has as its target Bile acid receptor (Homo sapiens) (UniProt Q96RI1). Description: NVS_NR_hFXR_Antagonist: NovaScreen (NVS) Nuclear Receptor Binding Assay for human Farnesoid X Receptor Antagonism (FXR) (AID 2283350). The method in brief: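 Cell-free TR-FRET ligand-binding read-out on human FXR (NR1H4) in antagonist mode, measured 1 h after dosing. Primary screen in duplicate at 25 uM, actives retested in concentration series; signal loss scored versus DMSO.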

Records with an inconclusive call do not appear. Where a structure was tested more than once in an assay, its records may differ in their call. Calls of active or inactive are those of the source. The calls were made as follows: active = hit-call score of the fitted dose curve at least 0.9, where 1 is the maximum; inconclusive = response in the unintended direction; inactive = score below 0.9.

Sequence of Estrogen receptor (Homo sapiens) (P03372 whole entry, looked up, the tested form may be a part): as the sequence (P03372 whole entry, looked up) above
Sequence of Androgen Receptor/SRC-1 Co-activator, AR (gene 367) (P10275 whole entry, looked up, the tested form may be a part): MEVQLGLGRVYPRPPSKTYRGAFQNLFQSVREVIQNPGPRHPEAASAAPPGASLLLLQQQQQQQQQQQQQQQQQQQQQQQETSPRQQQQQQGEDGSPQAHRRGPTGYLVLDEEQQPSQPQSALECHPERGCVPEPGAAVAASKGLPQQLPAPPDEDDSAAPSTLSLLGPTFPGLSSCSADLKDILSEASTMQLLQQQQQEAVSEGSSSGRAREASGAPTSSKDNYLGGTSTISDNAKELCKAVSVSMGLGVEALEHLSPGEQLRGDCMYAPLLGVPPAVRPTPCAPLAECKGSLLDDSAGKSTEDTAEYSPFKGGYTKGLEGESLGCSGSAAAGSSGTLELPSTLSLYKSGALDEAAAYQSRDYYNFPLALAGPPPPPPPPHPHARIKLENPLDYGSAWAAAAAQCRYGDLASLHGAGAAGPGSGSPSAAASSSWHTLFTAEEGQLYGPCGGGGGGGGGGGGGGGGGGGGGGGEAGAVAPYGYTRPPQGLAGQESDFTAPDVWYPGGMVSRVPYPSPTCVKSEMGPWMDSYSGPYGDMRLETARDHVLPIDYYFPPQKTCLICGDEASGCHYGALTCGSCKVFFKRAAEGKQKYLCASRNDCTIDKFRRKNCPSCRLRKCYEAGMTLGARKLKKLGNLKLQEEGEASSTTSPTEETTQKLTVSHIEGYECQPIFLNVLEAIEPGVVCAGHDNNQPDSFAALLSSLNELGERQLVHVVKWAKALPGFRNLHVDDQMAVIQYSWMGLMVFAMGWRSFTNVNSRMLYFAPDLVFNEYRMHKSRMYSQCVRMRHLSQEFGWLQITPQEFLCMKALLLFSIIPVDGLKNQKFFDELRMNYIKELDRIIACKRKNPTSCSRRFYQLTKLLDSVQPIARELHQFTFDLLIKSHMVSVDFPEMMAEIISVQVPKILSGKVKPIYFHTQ
Sequence of Bile acid receptor (Homo sapiens) (Q96RI1 whole entry, looked up): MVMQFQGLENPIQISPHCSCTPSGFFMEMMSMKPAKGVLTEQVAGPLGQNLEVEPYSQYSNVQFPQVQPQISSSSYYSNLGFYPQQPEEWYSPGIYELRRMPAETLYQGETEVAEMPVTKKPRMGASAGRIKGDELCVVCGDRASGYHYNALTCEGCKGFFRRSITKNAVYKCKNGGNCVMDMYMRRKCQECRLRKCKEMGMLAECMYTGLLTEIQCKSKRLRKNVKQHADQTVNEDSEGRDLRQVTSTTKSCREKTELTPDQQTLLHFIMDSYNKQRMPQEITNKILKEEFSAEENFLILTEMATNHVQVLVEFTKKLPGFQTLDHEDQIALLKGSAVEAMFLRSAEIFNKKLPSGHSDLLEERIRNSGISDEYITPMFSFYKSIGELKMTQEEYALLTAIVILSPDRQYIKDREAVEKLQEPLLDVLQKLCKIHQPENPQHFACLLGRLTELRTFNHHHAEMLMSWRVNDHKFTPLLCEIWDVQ

As to `CCCCNC(=O)n1c(NC(=O)OC)nc2ccccc21`, in experiment [1], the compound was called inactive.

Turning to `CNC(=O)ON=CC(C)(C)SC`, in experiment [2], the compound was called inactive.

On to `CC(C)(C)c1ccc(CSc2cnn(C(C)(C)C)c(=O)c2Cl)cc1`, for which the compound was called inactive in experiment [2], in experiment [3] and in experiment [4].

On to `CCNc1nc(Cl)nc(NCC)n1`, for which the call in experiment [5], in experiment [2], in experiment [3] and in experiment [4] was inactive.

Consider `N#CC(CCc1ccc(Cl)cc1)(Cn1cncn1)c1ccccc1` (stereo not drawn), for which the result in experiment [2] and in experiment [4] was inactive.

With `Fc1ccc(Oc2ccnc3cc(Cl)cc(Cl)c23)cc1`, the compound was classed as inactive in experiment [2], in experiment [3] and in experiment [4].

Regarding `COC(=O)C=C(C)OP(=O)(OC)OC`, the compound was called inactive in experiment [2], in experiment [3] and in experiment [4].

For the compound `CC1COC(Cn2cncn2)(c2ccc(Oc3ccc(Cl)cc3)cc2Cl)O1` (stereo not drawn), the outcome in experiment [5], in experiment [2] and in experiment [4] was inactive.

On to `CC1=C(C(=O)Nc2ccccc2)SCCO1`, for which the result in experiment [3], in experiment [6], in experiment [7] and in experiment [4] was inactive.

On to `CCOP(=S)(OCC)SCn1c(=O)oc2cc(Cl)ccc21`, for which the result in experiment [2] and in experiment [4] was inactive.

One may read the AC50 as the concentration giving half of the maximal activity seen. `CN(C)C(=S)SSC(=S)N(C)C`: the AC50 in experiment [8] is 8.97 µM (active); in experiment [6], 26.2 µM (active). The outcome in experiment [2], in experiment [7] and in experiment [4] was inactive.

Consider `COC(=O)C(C)Oc1ccc(Oc2ccc(Cl)cc2Cl)cc1` (stereo not drawn), for which, in experiment [1], the compound was classed as inactive.

For `CC(C)Oc1cc(-n2nc(C(C)(C)C)oc2=O)c(Cl)cc1Cl`, the result in experiment [2], in experiment [3], in experiment [7] and in experiment [4] was inactive. Besides, in experiment [6], the AC50 was 31.3 µM (active).

`CCON=C(CC)C1=C(O)CC(c2c(C)cc(C)cc2C)CC1=O` (stereo not drawn): the compound was called inactive in experiment [2] and in experiment [6].

In the case of `CC(C)C1(C)N=C(c2nc3ccccc3cc2C(=O)O)NC1=O` (stereo not drawn), the call in experiment [8], in experiment [2], in experiment [3] and in experiment [4] was inactive.

As for `C=CCC1=C(C)[C@@H](OC(=O)[C@@H]2[C@@H](C=C(C)C)C2(C)C)CC1=O`, the call in experiment [2] was inactive.

Regarding `COC(=O)N(OC)c1ccccc1COc1ccn(-c2ccc(Cl)cc2)n1`, the call in experiment [2], in experiment [3] and in experiment [4] was inactive.

`O=C(O)COc1nc(Cl)c(Cl)cc1Cl`: in experiment [2], the result was inactive.

Regarding `CS/C(C)=N/OC(=O)N(C)SN(C)C(=O)O/N=C(\C)SC`, the compound was called inactive in experiment [5], in experiment [2] and in experiment [4]. In addition, the AC50 was 78.2 µM (active) in experiment [6] and 72.2 µM (active) in experiment [7].

With `O=C(Nc1ccccc1)Nc1ccnc(Cl)c1`, the result in experiment [2], in experiment [6] and in experiment [7] was inactive.

Turning to `C#CCOS(=O)OC1CCCCC1Oc1ccc(C(C)(C)C)cc1` (stereo not drawn), the compound was classed as inactive in experiment [8], in experiment [2], in experiment [3] and in experiment [4].

Turning to `COP(N)(=O)SC` (stereo not drawn), the compound was classed as inactive in experiment [8], in experiment [3] and in experiment [4].

As for `CCCC1COC(Cn2cncn2)(c2ccc(Cl)cc2Cl)O1` (stereo not drawn), the call in experiment [2] and in experiment [7] was inactive. In addition, the AC50 in experiment [6] is 34.3 µM (active).

`CNC(=S)S`: the compound was classed as inactive in experiment [2], in experiment [3] and in experiment [4].

`Oc1ccccc1-c1ccccc1`: the compound was called inactive in experiment [2], in experiment [3] and in experiment [4]. In addition, the AC50 in experiment [3] is 66 µM (active); in experiment [4], 35.7 µM (active).

For `CCOc1cc(Oc2ccc(C(F)(F)F)cc2Cl)ccc1[N+](=O)[O-]`, the compound was classed as inactive in experiment [2], in experiment [3] and in experiment [4].

As to `O=C(O)c1nc(Cl)ccc1Cl`, the outcome in experiment [2] was inactive.
